High-throughput results as filed in PubChem BioAssay.
TcdB GH inh – TcdB glycohydrolase inhibition | hit rate 0.24% among 350,000 | inhibition, % at 9.99 µM | TcdB glycohydrolase enzymatic assay, plate reader | P18177
GDH-TPI counter-1 – counter-screen for M. tuberculosis FBA inhibitors: GDH-TPI coupled enzymes | inhibition, % at 4.8 µM | hit rate 1.2% among 360,000 | GDH-TPI coupled enzyme counterscreen, NADH absorbance; in the data active = inhibition above about 30%;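 also: 0% = DMSO wells and 100% = wells lacking the enzyme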
Mtb FBA inh – Mtb fructose-bisphosphate aldolase inhibition | P9WQA3 | AID 588726 | inhibition, % at 1 µM | hit rate 2.3% among 360,000 | purified M. tuberculosis FBA, fluorescence read-out; in the data active = inhibition above about 27%;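 also: 0% = vehicle and 100% = reference inhibitor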
Target sequence (P9WQA3 whole entry, looked up): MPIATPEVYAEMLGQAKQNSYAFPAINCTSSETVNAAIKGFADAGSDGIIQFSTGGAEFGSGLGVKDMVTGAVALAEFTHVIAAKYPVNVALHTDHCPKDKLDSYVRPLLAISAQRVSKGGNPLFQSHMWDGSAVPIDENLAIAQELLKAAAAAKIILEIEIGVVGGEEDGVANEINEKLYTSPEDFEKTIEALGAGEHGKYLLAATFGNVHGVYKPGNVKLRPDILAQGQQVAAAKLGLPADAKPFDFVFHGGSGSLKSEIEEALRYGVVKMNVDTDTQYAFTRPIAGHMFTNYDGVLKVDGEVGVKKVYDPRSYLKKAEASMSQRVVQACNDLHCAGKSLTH
PrPC surface inh – cell surface PrPC inhibition, primary TR-FRET screen. TR-FRET read-out. inhibition, % at 13.8 µM. hit rate 0.43% among 370,000. AID 720596; in the data active = inhibition above about 24%; also: 0% = median of the test wells and 100% = reference compound wells
Yp Topo-I inh – Y. pestis Topo-I inhibition via cleavage products. activity, % at 10 µM. AID 504884. hit rate 0.064% among 360,000. Y. pestis Topo-I cleavage product accumulation, plate reader; in the data active = activity above about 50%, passing the limit was not always enough; inconclusive = no clear call, values can overlap the other calls
Mtb FBA inh conf – confirmation of M. tuberculosis fructose-bisphosphate aldolase inhibitors; shares compounds with Mtb FBA inh; inhibition, % at 1 µM; purified M. tuberculosis FBA, fluorescence read-out; hit rate 78% among 5,600; AID 651616; in the data active = inhibition above about 27%;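 also: 0% = vehicle wells and 100% = reference inhibitor wells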
GDH-TPI counter-2 – inhibits GDH-TPI coupling enzymes, flagging Mtb FBA hits; shares compounds with Mtb FBA inh; GDH-TPI coupled enzyme counterscreen, fluorescence; hit rate 81% among 5,600; inhibition, % at 1 µM
GDH-TPI DR – counter-screen for M. tuberculosis FBA inhibitors: GDH-TPI dose response; shares compounds with Mtb FBA inh; GDH-TPI coupled enzyme assay, fluorescence, artifact counterscreen; IC50, µM; hit rate 79% among 170; call rule not given here
Starred values were filed as active, the others as inactive; ? = inconclusive; nt = not tested or not shown; + = active, no number. The list is not random: actives were taken first. Their share in the collection is about 3.2%. Rule as the data show it, unless noted: active = inhibition above about 10%; inactive = the rest.

SMILES | TcdB GH inh | GDH-TPI counter-1 | Mtb FBA inh | PrPC surface inh | Yp Topo-I inh | Mtb FBA inh conf | GDH-TPI counter-2 | others
Cc1ccc(S(=O)(=O)Nc2ccc3c(c2)C(=O)N([C@H](C)CO)C[C@H](C)[C@H](CN(C)C(=O)Nc2c(C)noc2C)OCCCC[C@@H](C)O3)cc1 | 1.5 | nt | nt | nt | nt | nt | nt
CCN(CC)CCN1C(=O)c2ccccc2NC1c1ccccc1F (configuration not stated) | nt | 6.6 | 68.4* | -3.2 | 0.2 | 168.7* | 88.0*
c1ccc2nc3[nH]cnc3nc2c1 | 0.4 | 21.2 | 42.0* | -7.5 | -0.2 | 154.4* | 101.3*
CC(C)NC(=O)N[C@@H]1C=C[C@H](CC(=O)NCc2ccc(Oc3ccccc3)cc2)O[C@@H]1CO | -0.3 | nt | nt | nt | nt | nt | nt
C=CCc1c(C)nc2cc(-c3ccc(C)cc3)[nH]n2c1=O | -1.0 | -1.5 | 26.9* | 12.5 | 5.5 | + | +
CC(C)Cc1cc(-c2ccco2)c(C#N)c(N)n1 | nt | 6.1 | 53.5* | nt | 2.2 | 168.9* | 145.1*
CC(=O)OC[C@H]1O[C@@H](Sc2cccc3cccnc23)[C@H](OC(C)=O)[C@@H](OC(C)=O)[C@@H]1OC(C)=O | nt | 9.6 | 28.4* | 2.6 | 7.5 | 57.4* | 60.1*
C[C@H](CO)N1C[C@H](C)[C@@H](CN(C)CC2CCCC2)Oc2cc(C3=CCCCC3)ccc2S1(=O)=O | -1.0 | nt | nt | nt | nt | nt | nt
CCC(C)Nc1nc(N)c([N+](=O)[O-])c(Nc2cc(OC)ccc2OC)n1 (configuration not stated) | 2.1 | 22.8 | -5.6 | 2.2 | -15.5 | nt | nt
C=C1c2cc(OC)ccc2NC(=O)N1CC | nt | 12.8 | 34.3* | -0.1 | -1.8 | 3.2 | 2.0
COc1ccc(CN(C)C[C@H]2Oc3ccc(N(C)C)cc3CC(=O)N([C@@H](C)CO)C[C@H]2C)cc1 | -5.3 | nt | nt | nt | nt | nt | nt
O=S(=O)(NCC[C@@H]1CC[C@@H](NS(=O)(=O)c2ccccc2Cl)[C@@H](CO)O1)c1ccc(F)cc1 | -0.3 | nt | nt | nt | nt | nt | nt
CCOC(=O)Cc1cc(=O)n2[nH]c(C)c(-c3ccccc3)c2n1 | nt | 12.2 | 38.9* | 9.0 | 3.1 | 96.5* | 77.4*
Cn1ccc2c(-c3ccc4c(c3)OCCO4)cc3c(c21)C1CCC3C1 (configuration not stated) | 0.2 | nt | 1.0 | -1.1 | nt | nt | nt
Cc1cc(C)c2c(N)c(C(=O)Nc3nccs3)sc2n1 | nt | 13.1 | 105.5* | -18.2 | -5.5 | 150.8* | 109.9*
CCOC(=O)c1cc(-c2ccc(OC(F)F)cc2)nc2nc(SC)[nH]c(=O)c12 | 1.1 | 29.0 | 72.1* | 6.5 | 0.5 | 101.2* | 87.9*
CC(C)NC(=O)N(C)C[C@H]1Oc2cc(C#C[C@H](C)O)ccc2S(=O)(=O)N([C@@H](C)CO)C[C@H]1C | 1.9 | nt | nt | nt | nt | nt | nt
Cc1noc(C)c1NC(=O)Nc1ccc2c(c1)C(=O)N([C@@H](C)CO)C[C@@H](C)[C@H](CN(C)C(=O)C1CCCCC1)OCCCC[C@@H](C)O2 | 0.3 | nt | nt | nt | nt | nt | nt
C[C@H](CO)N1C[C@H](C)[C@@H](CN(C)S(C)(=O)=O)Oc2c(NC(=O)C3CCOCC3)cccc2C1=O | 0.6 | nt | nt | nt | nt | nt | nt
C[C@@H]1CN([C@H](C)CO)C(=O)c2cccc(NC(=O)c3ccncc3)c2O[C@H]1CN(C)C(=O)Nc1ccc2c(c1)OCO2 | 0.6 | nt | nt | nt | nt | nt | nt
Cn1ccc2c(-c3ccc(CO)cc3)cc3c(c21)C1CCC3C1 (configuration not stated) | 2.1 | nt | 81.5* | -3.1 | nt | + | +
Cc1ccc(OCC(=O)Oc2ccc(C(C)C)cc2)cc1 | -7.5 | -13.1 | 29.5* | 6.1 | 9.0 | 183.1* | 130.4*
C[C@H](CO)N1C[C@H](C)[C@@H](CN(C)C(=O)Cc2ccccn2)Oc2ncc(C#CC3CCCCC3)cc2C1=O | -0.7 | nt | nt | nt | nt | nt | nt
CC(=O)c1ccc(/C=C/c2nc3ccccc3n2C)o1 | 2.5 | 7.8 | 46.1* | 0.9 | -5.5 | 24.8 | 16.9*
CCOC(=O)C1CCN(C(=O)c2cc3cc4cc(OC)ccc4nc3o2)CC1 | nt | 18.9 | 55.4* | -7.9 | 24.2 | 109.0* | 98.2*
SMILES | TcdB GH inh | GDH-TPI counter-1 | Mtb FBA inh | PrPC surface inh | Yp Topo-I inh | Mtb FBA inh conf | GDH-TPI counter-2 | others
O=C(N[C@H]1C=C[C@H](CC(=O)N2CCc3ccccc3C2)O[C@@H]1CO)C1CCC1 | 0.8 | nt | nt | nt | nt | nt | nt
COc1cc(C(=O)Nc2ccc3c(c2)OCCO3)c(-n2cnnn2)cc1OC | nt | 1.9 | 3.3 | 3.1 | -3.5 | nt | nt
CC(C)=CCC/C(C)=C/COc1ccc2ccc(=O)oc2c1 | 0.3 | 28.4 | 15.4 | 5.2 | -4.0 | nt | nt
COC(=O)CNC(=O)COC(=O)c1cc(Cl)cc(Cl)c1N | nt | -2.7 | 109.5* | -5.3 | -8.4 | + | +
C[C@H](CO)N1C[C@H](C)[C@H](CN(C)Cc2ccc(C(=O)O)cc2)Oc2ccc(NS(=O)(=O)c3ccc(Cl)cc3)cc2C1=O | 0.7 | nt | nt | nt | nt | nt | nt
CN1c2ccc(-c3ccccc3)cc2[C@@H]2[C@@H](CCN2C(=O)Cc2ccccn2)[C@@H]1CO | 1.8 | nt | nt | nt | nt | nt | nt
Nc1c(C(=O)Nc2ccc(Cl)cc2)sc2nc(N3CCOCC3)c3c(c12)CCCC3 | 0.3 | 14.9 | 37.2* | 9.3 | 1.2 | -2.6 | -1.9
C[C@@H]1CN([C@H](C)CO)C(=O)c2cc(NC(=O)c3ccncc3)ccc2O[C@@H]1CN(C)Cc1ccncc1 | -1.2 | nt | nt | nt | nt | nt | nt
COC(=O)C1=CN(Cc2cccs2)C=C(C(=O)OC)C1c1cccc(OC)c1OC | nt | 8.8 | 53.2* | -6.3 | 7.0 | 81.7* | 75.3*
CCCCCn1c(N)c(C(=O)NCCN2CCOCC2)c2nc3ccccc3nc21 | nt | 8.5 | 65.0* | 2.9 | 16.2 | + | +
Cc1cccc(/C=N/NC(=O)Cc2cccs2)c1 | 1.4 | -11.5 | 0.9 | 7.2 | 1.0 | nt | nt
COc1ccc(CNCc2ccc(OC)c3ccccc23)cc1 | -0.9 | -2.1 | 56.9* | 14.0 | 11.5 | 11.4 | -5.2 | GDH-TPI DR=>10
O=C(c1ccc2nc3ccc(Cl)cc3c(=O)n2c1)N1CCC2(CC1)OCCO2 | nt | 19.9 | 40.5* | -7.3 | 14.6 | + | +
COC(=O)C12CCc3cc(OC)ccc3C1=CC(=O)C2 (configuration not stated) | 2.8 | 33.6* | 95.2* | -2.7 | 3.9 | 94.8* | 93.9*
Cc1cccc(NC(=O)CNC(=O)COC(=O)c2ccc(C(C)(C)C)cc2)c1C | 0.7 | 6.2 | 3.8 | 6.1 | 9.0 | nt | nt
Nc1cc(=O)[nH]c(SCC(=O)Nc2ccc(F)c(Cl)c2)n1 | nt | -5.1 | 5.3 | 0.3 | 2.5 | nt | nt
Cn1c(/C=C/c2ccccc2)nc2ccccc21 | 5.7 | 28.0 | 47.6* | -2.2 | 7.5 | 199.1* | 167.7*
Cc1ccc(-c2cc(C(=O)NCCc3ccc(S(N)(=O)=O)cc3)c3ccccc3n2)cc1 | 0.6 | 13.0 | 34.1* | -18.6 | 12.8 | 176.7* | 179.0*
O=C(C1CCOCC1)N1C[C@H]2[C@@H](c3ccccc31)[C@H](CO)N2C(=O)Nc1ccccc1F | -0.3 | nt | nt | nt | nt | nt | nt
